Compounds with a hit are over-represented: about 7.5% of the library has one in this group of screens.
Rab9 prom act: activators of Rab9 promoter; Huh7 Rab9 promoter-luciferase reporter, luminescence, 24 h; Potency, µM (series often up to 9.22 µM), without a hit: top-dose activation, negative = inhibition, hits mostly activators; 2.8% of 320,000 active; further: % of control where 0% means no effect; nearly all actives have a fitted effect of over 60% in size
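Luminescence from Amplite-detected luciferase (10 minutes, ambient) reports Rab9 promoter activation. Before that, stable Rab9-luciferase Huh7 cells (1500/well, reduced-serum OP-MEM I plus 10% FBS) were exposed to compound for 24 hours at 37C.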
Luc counter: Kinase-Glo luciferase inhibition (counter-screen) | Potency, µM (titrated, usually from 38.3 µM), for inactives: at the top dose activity change, negative = inhibition, usual class: inhibitors | Q27757 | 0.28% of 200,000 active | Kinase-Glo luciferase, ATP luminescence, 8 min; further: on the % scale 0 is the no-effect control and ±100 the full control effect; nearly all actives have a fitted effect of over 60% in size
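Kinase-Glo luciferase light output from ATP and luciferin was measured with 10 uM ATP, within the enzyme's linear range. Buffer: 50 mM imidazole pH 7.2, 50 mM KCl, 7 mM MgCl2, 0.01% Tween 20, 0.05% BSA; luminescence read after 8 min at ambient temperature.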
ELG1 genotoxic: induces genotoxicity in HEK293T cells with luciferase-tagged ELG1 | HEK293T ELG1-luciferase reporter, luminescence, 16 h | Potency, µM (highest dose often 46 µM), for inactives: at the highest dose activity change, positive = activation, usual class: activators | 1.3% of 330,000 active | AID 504466; further: % of control where 0% means no effect; nearly all actives have a fitted effect of over 60% in size
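Step 1: seed 2,000 HEK293T ELG1-luciferase cells per well. Step 2: add compound or DMSO, incubate 16 hr at 37 °C. Step 3: ONE-Glo, 30 min at room temperature, read luminescence.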
SMN2 splice up: increases expression of the SMN2 splice variant | HEK293 SMN2-luciferase splicing reporter, luminescence, 30-36 h | Potency, µM (doses to about 46.1 µM), without a hit: at the top dose activity change, positive = activation, usual class: activators | 2.8% of 210,000 active | AID 1458; further: % of control where 0% means no effect; nearly all actives have a fitted effect of over 55% in size
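HEK293 cells carry an SMN2 minigene-luciferase reporter in which exon 7 inclusion puts luciferase in frame. Cells were seeded at 2000 cells/well, attached for 10-12 hours, then exposed to compounds for 30-36 hours at 37C before ONE-Glo luminescence.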
FLuc modulator: counter-screen for miR-21 project: firefly luciferase inhibitors or activators | P08659 | purified FLuc, Km substrates, luminescence inhibition | Potency, µM (doses to about 57.5 µM), inactives show at the highest dose activity change, negative = inhibition, usual class: inhibitors | 6.9% of 360,000 active | AID 588342;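 further: plate controls were vehicle for no effect and reference inhibitor for full effect; nearly all actives have a fitted effect of over 55% in size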
Target sequence (P08659 whole entry, looked up): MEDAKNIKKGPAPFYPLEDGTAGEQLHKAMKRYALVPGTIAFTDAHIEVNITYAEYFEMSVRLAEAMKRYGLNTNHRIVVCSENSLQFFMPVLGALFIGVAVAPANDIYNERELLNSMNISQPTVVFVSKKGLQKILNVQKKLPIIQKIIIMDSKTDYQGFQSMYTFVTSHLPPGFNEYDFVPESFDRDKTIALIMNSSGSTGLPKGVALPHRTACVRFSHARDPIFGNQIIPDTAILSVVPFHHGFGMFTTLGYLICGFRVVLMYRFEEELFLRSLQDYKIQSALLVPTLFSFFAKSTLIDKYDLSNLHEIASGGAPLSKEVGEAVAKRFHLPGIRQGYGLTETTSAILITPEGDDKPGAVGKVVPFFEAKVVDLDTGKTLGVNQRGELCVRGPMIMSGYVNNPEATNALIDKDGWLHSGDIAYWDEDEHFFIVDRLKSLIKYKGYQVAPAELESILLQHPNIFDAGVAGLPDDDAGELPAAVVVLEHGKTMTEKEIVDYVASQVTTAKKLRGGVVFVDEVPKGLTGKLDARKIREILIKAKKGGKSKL
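Purified P. pyralis luciferase, 10 nM final, with Km-level 10 uM D-luciferin and 10 uM ATP in 50 mM Tris acetate pH 7.5, 10 mM Mg acetate, 0.01% Tween-20, 0.05% BSA; 6-point qHTS titration about 60 µM downward; luminescence read.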
NPC1 prom act: activates the NPC1 promoter. Huh7 NPC1 promoter luciferase reporter, 24 h. Potency, µM (series often up to 9.22 µM), for the others: at the highest dose activation, actives largely listed as activators. 2.4% of 320,000 active. AID 485313; further: % of control where 0% means no effect; nearly all actives have a fitted effect of over 60% in size
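In 1536-well qHTS, Huh7 cells harboring an NPC1 promoter–luciferase construct received compound for 24 h; activation was quantified by luminescence following luciferase reagent addition.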
* hit, by the source's call; [ ] = another dose, or the depositor's remark. The call rests on the fitted dose curve; in most records, active means well fitted curve in the direction sought with a large enough effect; inconclusive means small, poorly fitted or top-dose-only effect, or another doubt; inactive means no such curve, though single readings can be large; an effect the other way counts as inactive or inconclusive. Potency means the concentration at half of the fitted maximal effect.

Brc1ccccc1-n1nnc(-c2nccs2)n1 was read as Rab9 prom act 1.4µM*, ELG1 genotoxic 8.2µM*, FLuc modulator 7.6µM* and NPC1 prom act 2.5µM*.
Cc1nn2cc(-c3ccc(N)cc3)nc2s1 was read as Rab9 prom act 1µM*, Luc counter -17%, ELG1 genotoxic inconclusive, SMN2 splice up 13µM*, FLuc modulator 11µM* and NPC1 prom act 1µM*.
Screening Cc1cc(-c2csc(NC(=O)c3cc4ccccc4o3)n2)c(C)n1C returned Rab9 prom act 23%, Luc counter -2%, ELG1 genotoxic 6%, SMN2 splice up 2%, FLuc modulator 9.5µM* and NPC1 prom act 13%.
`Cc1cc(NC(=O)Nc2cccc([N+](=O)[O-])c2)no1` gave Rab9 prom act 10%, Luc counter -2%, ELG1 genotoxic -4%, SMN2 splice up -1%, FLuc modulator -9% and NPC1 prom act 11%.
`Oc1cc2ccccc2nc1-c1ccccc1Cl` gave Rab9 prom act -3%, ELG1 genotoxic -5%, FLuc modulator -14% and NPC1 prom act -3%.
For O=C(CSc1ccc(F)cc1)Nc1ccc(C2SCCS2)cc1 the results were Rab9 prom act inconclusive, ELG1 genotoxic inconclusive, FLuc modulator 11µM* and NPC1 prom act inconclusive.
For Cc1ccc2c(c1)c1c(c(=O)n(-c3cccc(Cl)c3)c(=O)n1CC(=O)Nc1c(C)cccc1C)n2C the results were SMN2 splice up -1% and FLuc modulator -1%.
Screening COc1ccc2oc(=O)c(C(=O)Nc3cccc(C(C)=O)c3)cc2c1 returned Rab9 prom act inconclusive, ELG1 genotoxic 8%, FLuc modulator 4.8µM* and NPC1 prom act 28%.
Screening Cc1ccc(N=C/C(C(=O)C(F)(F)F)=C(\O)c2ccco2)cc1Cl returned Rab9 prom act 0%, ELG1 genotoxic inconclusive, FLuc modulator 9.5µM* and NPC1 prom act 2%.
For O=C(NCc1ccc(Cl)cc1)c1ccc(CNS(=O)(=O)c2ccc(F)cc2)cc1 the results were FLuc modulator -1%.
For O=C(O)c1ccccc1-c1noc(-c2ccccc2F)n1 the results were Rab9 prom act 2µM*, FLuc modulator 9.5µM* and NPC1 prom act 3.5µM*.
For COc1ccc(Cl)cc1NC(=O)Nc1cc(C)on1 the results were Rab9 prom act 0.5µM*, ELG1 genotoxic 1.3µM*, FLuc modulator 6µM* and NPC1 prom act 1.4µM*.
For CCOc1ccc(CC(=O)Nc2ccc(-c3ccc4nnc(C)n4n3)cc2)cc1 the results were Rab9 prom act -1%, Luc counter -3%, ELG1 genotoxic 21µM*, SMN2 splice up -5%, FLuc modulator -7% and NPC1 prom act -9%.
O=C(Nc1nc(-c2ccccn2)cs1)c1cc2ccccc2o1 was read as Rab9 prom act 4%, Luc counter -20%, ELG1 genotoxic -8%, SMN2 splice up -77%, FLuc modulator 5.4µM* and NPC1 prom act 9%.
Screening CC(C)COn1c(=S)[nH]c2ccccc2c1=O returned Rab9 prom act 11%, Luc counter -4%, ELG1 genotoxic inconclusive, SMN2 splice up -5%, FLuc modulator 21µM* and NPC1 prom act 9%.
For CC12CCC3c4ccc(OCc5ccccc5)cc4CCC3C1CC(O)C2O (stereo not given) the results were Luc counter -4% and SMN2 splice up -20%.
`COC(=O)c1ccc(NC(=O)CNc2ccccc2)cc1` gave Rab9 prom act inconclusive, Luc counter 1%, ELG1 genotoxic inconclusive, FLuc modulator 24µM* and NPC1 prom act 27%.
Screening Cc1ccc(C(=O)Nc2cccc(C(=O)N3CCN(C)CC3)c2)cc1 returned Rab9 prom act 4.5µM*, Luc counter -15%, ELG1 genotoxic inconclusive, SMN2 splice up 11µM*, FLuc modulator 9.5µM* and NPC1 prom act 3.2µM*.
For O=C(Nc1cccc(Cl)c1)c1nc[nH]c1C(=O)N1CCc2ccccc2C1 the results were Rab9 prom act -1%, ELG1 genotoxic 5%, FLuc modulator -1% and NPC1 prom act -2%.
`CC(=O)c1ccc(-c2ccc(C(=O)Nc3nc(C)c(C(C)=O)s3)o2)cc1` gave Rab9 prom act 2%, ELG1 genotoxic 3%, FLuc modulator -2% and NPC1 prom act 1%.
For Cc1ccc(-n2ncc3c(SCc4ccccc4)ncnc32)cc1 the results were Rab9 prom act inconclusive, Luc counter 3%, ELG1 genotoxic inconclusive, SMN2 splice up 11µM*, FLuc modulator 11µM* and NPC1 prom act 4µM*.
`O=C(N/N=C/c1ccccc1C(=O)O)c1cccc(S(=O)(=O)N2CCOCC2)c1` gave Rab9 prom act 1%, ELG1 genotoxic 1%, FLuc modulator 12µM* and NPC1 prom act 1%.
For COc1cc(-c2nc(-c3ccc4c(c3)-c3ccccc3S4(=O)=O)c(-c3ccccc3)[nH]2)cc(OC)c1O the results were Rab9 prom act 1%, Luc counter -3%, ELG1 genotoxic -12%, SMN2 splice up 13%, FLuc modulator 6.7µM* and NPC1 prom act 7%.
For C=CCN1C(=O)/C(=C\C=C2\N(C)c3ccccc3C2(C)C)SC1=S the results were Rab9 prom act -3%, Luc counter -16%, ELG1 genotoxic -1%, SMN2 splice up -23%, FLuc modulator -3% and NPC1 prom act -3%.
For O=C(c1cc([N+](=O)[O-])[nH]n1)N1CCSCC1 the results were Rab9 prom act -2%, ELG1 genotoxic 2%, FLuc modulator -3% and NPC1 prom act -5%.
CCc1ccc(OCC(=O)NCc2ccco2)c(Br)c1 was read as Rab9 prom act inconclusive, Luc counter 0%, ELG1 genotoxic inconclusive, SMN2 splice up 3%, FLuc modulator 9.5µM* and NPC1 prom act inconclusive.
`CCCc1ccc(-c2cc(C(=O)NCCc3ccc(S(N)(=O)=O)cc3)c3ccccc3n2)cc1` gave Rab9 prom act 2.8µM*, Luc counter -12%, ELG1 genotoxic 1%, SMN2 splice up inconclusive, FLuc modulator 0.67µM* and NPC1 prom act inconclusive.
`O=C(N/N=C/c1ccccc1)c1cc(-c2ccc3c(c2)OCO3)n[nH]1` gave Rab9 prom act -2%, Luc counter -1%, ELG1 genotoxic 2%, SMN2 splice up 15%, FLuc modulator -5% and NPC1 prom act -5%.
For Cn1c(C(=O)NCc2cccc(Cl)c2)cc2oc3ccccc3c21 the results were SMN2 splice up inconclusive and FLuc modulator -1%.
For COc1ccc(N2Cc3ccc(OC)c(OC)c3C2=O)cc1 the results were Rab9 prom act inconclusive, ELG1 genotoxic 10µM*, FLuc modulator 4.8µM* and NPC1 prom act 2µM*.
